# Results published in the supplement of paper PMC10037445.
# In all, about 2,900 compounds were measured (“IRF Lucia reporter activity, fold change vs agonist alone”: median about 0.9, highest 2% from about 2.8 on). The full list was thinned out, with the highest values kept by preference.
# Columns and labels:
# RAW-Dual [1] = assay: IRF Lucia reporter activity, fold change vs agonist alone; higher = enhanced IRF activity; conditions: library stock concentration (final ~1000-fold dilution): 10 mM, agonist: MPLA (TLR4) […]
# Procedure, shortened: (§1)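 After 50 nL of library stock was delivered by pin tool to RAW-Dual macrophages (50,000 cells/well, DMEM, 384-well plates), a PRR agonist was added 1 h later and the plates were kept at 37 °C, 5% CO2. Twenty hours later, IRF was read from supernatant by QuantiLuc luminescence and NF-κB by QuantiBlue absorbance at 620 nm. Reporter activity is stated as fold change over agonist-alone wells. Wells with IncuCyte confluency under 70% of agonist controls in both mask sets were counted as cytotoxic.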
# RAW-Dual [2] = assay: IRF Lucia reporter activity, fold change vs agonist alone; cytotoxicity flag (confluency mask): not cytotoxic; higher = enhanced IRF activity
# Procedure, shortened: as §1
# RAW-Dual [3] = assay: IRF Lucia reporter activity, fold change vs agonist alone; cytotoxicity flag (confluency mask): cytotoxic (confluency <70% of control); higher = enhanced IRF activity
# Procedure, shortened: as §1
# [4] = cytotoxicity flag (confluency mask): not cytotoxic
# [5] = agonist: 3'3'-cGAMP (STING) 10 ug/mL
# [6] = cytotoxicity flag (confluency mask): cytotoxic (confluency <70% of control)
smiles,measurement,setting,value
Cc1cc(C(C)Nc2ccccc2C(=O)O)c2nc(N3CCOCC3)cc(=O)n2c1 (stereo not drawn),IRF Lucia reporter activity,RAW-Dual [1]; [4],0.843
CC(O)CO.CCOc1ccc(Cc2cc(C3OC(CO)C(O)C(O)C3O)ccc2Cl)cc1.O (stereo not drawn) (library stock concentration (final ~1000-fold dilution): 10 mM),IRF Lucia reporter activity,RAW-Dual [2]; [5],1.07
same,IRF Lucia reporter activity,RAW-Dual [2]; agonist: LPS (TLR4) 0.1 ug/mL,1.03
CC(O)CO.CCOc1ccc(Cc2cc(C3OC(CO)C(O)C(O)C3O)ccc2Cl)cc1.O (stereo not drawn),IRF Lucia reporter activity,RAW-Dual [1]; [4],1.05
CC(Cn1cnc2c(N)ncnc21)OCP(=O)(O)O (stereo not drawn) (library stock concentration (final ~1000-fold dilution): 10 mM),IRF Lucia reporter activity,RAW-Dual [2]; [5],1
same,IRF Lucia reporter activity,RAW-Dual [2]; agonist: LPS (TLR4) 0.1 ug/mL,1
CC(C)(C)C(=O)OCOP(=O)(COCCn1cnc2c(N)ncnc21)OCOC(=O)C(C)(C)C,IRF Lucia reporter activity,RAW-Dual [1]; [4],2.95
Nc1ncnc2c1ncn2C(C=O)OC(C=O)CO (stereo not drawn) (library stock concentration (final ~1000-fold dilution): 10 mM),IRF Lucia reporter activity,RAW-Dual [2]; [5],0.427
same,IRF Lucia reporter activity,RAW-Dual [2]; agonist: LPS (TLR4) 0.1 ug/mL,0.724
CC(C)(C)C(=O)OCOP(=O)(COCCn1cnc2c(N)ncnc21)OCOC(=O)C(C)(C)C (library stock concentration (final ~1000-fold dilution): 10 mM),IRF Lucia reporter activity,RAW-Dual [2]; [5],2.04
same,IRF Lucia reporter activity,RAW-Dual [2]; agonist: LPS (TLR4) 0.1 ug/mL,2.36
CC(Cn1cnc2c(N)ncnc21)OCP(=O)(O)O (stereo not drawn),IRF Lucia reporter activity,RAW-Dual [1]; [4],1.05
Cc1ccc(C2OC(CO)C(O)C(O)C2O)cc1Cc1ccc(-c2ccc(F)cc2)s1.Cc1ccc(C2OC(CO)C(O)C(O)C2O)cc1Cc1ccc(-c2ccc(F)cc2)s1.O (stereo not drawn) (library stock concentration (final ~1000-fold dilution): 10 mM),IRF Lucia reporter activity,RAW-Dual [3]; [5],0.0212
same,IRF Lucia reporter activity,RAW-Dual [3]; agonist: LPS (TLR4) 0.1 ug/mL,0.026
Cc1ccc(C2OC(CO)C(O)C(O)C2O)cc1Cc1ccc(-c2ccc(F)cc2)s1.Cc1ccc(C2OC(CO)C(O)C(O)C2O)cc1Cc1ccc(-c2ccc(F)cc2)s1.O (stereo not drawn),IRF Lucia reporter activity,RAW-Dual [1]; [6],0.0328
COc1cc2c(Oc3ccc4[nH]c(C)cc4c3F)ncnc2cc1OCCCN1CCCC1.O=C(O)/C=C\C(=O)O (library stock concentration (final ~1000-fold dilution): 10 mM),IRF Lucia reporter activity,RAW-Dual [3]; [5],0.783
same,IRF Lucia reporter activity,RAW-Dual [3]; agonist: LPS (TLR4) 0.1 ug/mL,1.92
COc1cc2c(Oc3ccc4[nH]c(C)cc4c3F)ncnc2cc1OCCCN1CCCC1.O=C(O)/C=C\C(=O)O,IRF Lucia reporter activity,RAW-Dual [1]; [6],2.35
Cc1cc2c(F)c(Oc3ncnn4cc(OCC(C)OC(=O)C(C)N)c(C)c34)ccc2[nH]1 (stereo not drawn),IRF Lucia reporter activity,RAW-Dual [1]; [6],2.88
Cc1cc2c(F)c(Oc3ncnn4cc(OCC(C)O)c(C)c34)ccc2[nH]1 (stereo not drawn) (library stock concentration (final ~1000-fold dilution): 10 mM),IRF Lucia reporter activity,RAW-Dual [2]; [5],1.01
same,IRF Lucia reporter activity,RAW-Dual [2]; agonist: LPS (TLR4) 0.1 ug/mL,1.75
Cc1cc2c(F)c(Oc3ncnn4cc(OCC(C)O)c(C)c34)ccc2[nH]1 (stereo not drawn),IRF Lucia reporter activity,RAW-Dual [1]; [4],1.93
Cc1cc2c(F)c(Oc3ncnn4cc(OCC(C)OC(=O)C(C)N)c(C)c34)ccc2[nH]1 (stereo not drawn) (library stock concentration (final ~1000-fold dilution): 10 mM),IRF Lucia reporter activity,RAW-Dual [3]; [5],0.967
same,IRF Lucia reporter activity,RAW-Dual [3]; agonist: LPS (TLR4) 0.1 ug/mL,2.13
COS(=O)(=O)[O-].Cc1cc2c3c([n+](C)c4ccc(F)cc4c3c1)-c1cc(F)ccc1N2C (library stock concentration (final ~1000-fold dilution): 10 mM),IRF Lucia reporter activity,RAW-Dual [2]; [5],1.39
same,IRF Lucia reporter activity,RAW-Dual [2]; agonist: LPS (TLR4) 0.1 ug/mL,1.53
CN1CCN(CCCN2c3ccccc3Sc3ccc(Cl)cc32)CC1.O=C(O)/C=C\C(=O)O.O=C(O)/C=C\C(=O)O,IRF Lucia reporter activity,RAW-Dual [1]; [6],0.883
CN1CCN(CCCN2c3ccccc3Sc3ccc(Cl)cc32)CC1.O=C(O)/C=C\C(=O)O.O=C(O)/C=C\C(=O)O (library stock concentration (final ~1000-fold dilution): 10 mM),IRF Lucia reporter activity,RAW-Dual [3]; [5],0.64
same,IRF Lucia reporter activity,RAW-Dual [3]; agonist: LPS (TLR4) 0.1 ug/mL,0.589
O=C(O)C1OC(Oc2cc3oc(-c4ccccc4)cc(=O)c3c(O)c2O)C(O)C(O)C1O (stereo not drawn) (library stock concentration (final ~1000-fold dilution): 10 mM),IRF Lucia reporter activity,RAW-Dual [2]; [5],0.96
same,IRF Lucia reporter activity,RAW-Dual [2]; agonist: LPS (TLR4) 0.1 ug/mL,0.958
O=C(O)C1OC(Oc2cc3oc(-c4ccccc4)cc(=O)c3c(O)c2O)C(O)C(O)C1O (stereo not drawn),IRF Lucia reporter activity,RAW-Dual [1]; [4],1.03
CC(C)OC(=O)C(C)NP(=O)(OCC1OC(n2ccc(=O)[nH]c2=O)C(C)(F)C1O)Oc1ccccc1 (stereo not drawn) (library stock concentration (final ~1000-fold dilution): 10 mM),IRF Lucia reporter activity,RAW-Dual [2]; [5],1.04
same,IRF Lucia reporter activity,RAW-Dual [2]; agonist: LPS (TLR4) 0.1 ug/mL,0.731
CC(C)OC(=O)C(C)NP(=O)(OCC1OC(n2ccc(=O)[nH]c2=O)C(C)(F)C1O)Oc1ccccc1 (stereo not drawn),IRF Lucia reporter activity,RAW-Dual [1]; [4],1.04
COc1cc2c(NC3CCN(C(C)C)CC3)nc(C3CCCCC3)nc2cc1OCCCN1CCCC1 (library stock concentration (final ~1000-fold dilution): 10 mM),IRF Lucia reporter activity,RAW-Dual [3]; [5],0.154
same,IRF Lucia reporter activity,RAW-Dual [3]; agonist: LPS (TLR4) 0.1 ug/mL,0.0189
COc1cc2c(NC3CCN(C(C)C)CC3)nc(N3CCC(F)(F)CC3)nc2cc1OCCCN1CCCC1,IRF Lucia reporter activity,RAW-Dual [1]; [6],0.652
COc1cc2nc(N3CCCC3)nc(NCCCCCN3CCCC3)c2cc1OC (library stock concentration (final ~1000-fold dilution): 10 mM),IRF Lucia reporter activity,RAW-Dual [3]; [5],0.313
same,IRF Lucia reporter activity,RAW-Dual [3]; agonist: LPS (TLR4) 0.1 ug/mL,2.54
COc1cc2nc(N3CCCC3)nc(NCCCCCN3CCCC3)c2cc1OC,IRF Lucia reporter activity,RAW-Dual [1]; [6],0.8
COc1cc2c(NC3CCN(C(C)C)CC3)nc(N3CCC(F)(F)CC3)nc2cc1OCCCN1CCCC1 (library stock concentration (final ~1000-fold dilution): 10 mM),IRF Lucia reporter activity,RAW-Dual [3]; [5],0.849
same,IRF Lucia reporter activity,RAW-Dual [3]; agonist: LPS (TLR4) 0.1 ug/mL,4.2
